Only some compounds are listed: those with a hit (about 4.8% of all), similar ones and a draw of the others.
DAX1 inh-1: blocks DAX1 repression of SF-1 activated StAR promoter; HEK293T StAR-luciferase reporter, SF-1/DAX-1 repression relief; AID 652010; 370,000 compounds, 1.1% hits; inhibition, % at 6.8 µM;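 active means inhibition above the mean over all tested compounds plus 3 SD, cut at about 3.6% in these data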;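 further: 0% = DAX-1 cells with DMSO and 100% = cells lacking DAX-1 with DMSO; higher inhibition means more luminescence from relief of DAX-1 repression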
hcDAF-12 act: activates DAF-12 receptor from parasite H. contortus | AID 652067 | HEK293 hcDAF-12 lit1-tk-luc reporter, luminescence; 0% DMSO, 100% Δ7-dafachronic acid | 370,000 compounds, 1.4% hits | activation, % at 6.8 µM;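 active means activation above the mean of all tested compounds plus 3 SD, cut at about 5.5% in these data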;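 further: 100% = response to 3 µM Δ7-dafachronic acid high control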
ssDAF12 agonist: activators of S. stercoralis DAF-12 nuclear receptor; HEK293 ssDAF-12/GRIP1 lit1-tk-luc reporter, luminescence; % of 3 µM dafachronic acid response; 370,000 compounds, 1% hits; activation, % at 6.8 µM;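 active means activation above the mean over all tested compounds plus 3 SD, cut at about 0.9% in these data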;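 further: 0% = DMSO-only wells and 100% = 3 µM delta7-dafachronic acid wells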
hgDAF-12 ag: hgDAF-12 agonism, primary luciferase screen. HEK293 GAL4-hgDAF12 UAS-luciferase reporter, agonist luminescence; normalized to butyrate control. 370,000 compounds, 1.8% hits. activation, % at 6.8 µM;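 active means activation above a cutoff set at the mean of all screened compounds plus 3 SD, cut at about 10% in these data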;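 further: 0% = DMSO wells and 100% = sodium butyrate wells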
SMARCA2 act: increases SMARCA2 function in MMTV reporter cells. AID 652017. 370,000 compounds, 1% hits. activation, % at 9.1 µM. MG213 cells, MMTV-luciferase reporter, dexamethasone, overnight; in the data active means activation above about 7.8%;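 further: 0% = vehicle wells and 100% = reference activator wells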
DAX1 inh-2: NR0B1 (DAX1) inhibition | P51843 | HEK293 Gal4-DAX1 luciferase reporter, luminescence | inhibition, % at 6.75 µM | 340,000 compounds, 0.99% hits;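 active means inhibition above the mean over all tested compounds plus 3 SD, cut at about 4.2% in these data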;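 further: 0% = DAX1-transfected cells with DMSO and 100% = empty-vector control cells with DMSO; inhibition shows as a rise in luminescence from relieved DAX1 repression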
DAX1 inh confirm: NR0B1 (human) inhibition, confirmation; shares compounds with DAX1 inh-1; HEK293T StAR-promoter luciferase reporter, SF-1/DAX-1 repression; inhibition, % at 6.8 µM; 2,400 compounds, 87% hits;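 active means inhibition above the average of every tested compound plus 3 SD, cut at about 3.8% in these data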;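 further: 0% = DAX-1 cells with DMSO and 100% = no DAX-1 control cells with DMSO; active compounds raise luminescence by relieving repression of the StAR reporter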
Target sequence (P51843 whole entry, looked up): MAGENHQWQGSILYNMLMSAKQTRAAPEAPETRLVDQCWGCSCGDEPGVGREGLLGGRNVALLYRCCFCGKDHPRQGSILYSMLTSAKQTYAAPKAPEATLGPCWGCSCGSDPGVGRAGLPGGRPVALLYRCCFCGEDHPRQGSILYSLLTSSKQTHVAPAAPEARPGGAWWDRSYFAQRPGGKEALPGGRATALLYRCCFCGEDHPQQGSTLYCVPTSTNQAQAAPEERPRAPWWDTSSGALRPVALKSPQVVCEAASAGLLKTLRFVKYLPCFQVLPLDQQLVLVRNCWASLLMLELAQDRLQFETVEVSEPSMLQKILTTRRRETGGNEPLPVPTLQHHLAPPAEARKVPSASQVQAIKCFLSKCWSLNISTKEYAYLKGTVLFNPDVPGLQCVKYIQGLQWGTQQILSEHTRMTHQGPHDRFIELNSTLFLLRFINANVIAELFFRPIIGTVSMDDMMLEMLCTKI
SF1 AF2mut Luc: nonselective inhibitor or artifact in SF-1 mutant DAX1 counter-screen. HEK293 StAR-luciferase, SF-1 AF2 mutant, luminescence. AID 652136. shares compounds with DAX1 inh-1. inhibition, % at 6.8 µM. 2,400 compounds, 78% hits;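 active means inhibition above the mean of all tested compounds plus 3 SD, cut at about 3% in these data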;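 further: 0% = DAX-1 transfected cells with DMSO and 100% = cells without DAX-1 with DMSO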
Numbers without * were called inactive; x = no result given.

SMILES	DAX1 inh-1	hcDAF-12 act	ssDAF12 agonist	hgDAF-12 ag	SMARCA2 act	DAX1 inh-2	DAX1 inh confirm	SF1 AF2mut Luc
Cc1ccc2occ(/C=N/NC(=O)c3ccccc3O)c(=O)c2c1	10*	6.4*	0	5	2	1	7.3*	7.6*
CC(=O)N1CCN(C(=O)c2oc3ccccc3c2C)CC1	5.3*	2	-1	1	0	1	3	3.7*
COc1ccc(NC(=O)C2=Cc3ccccc3OC2)cc1	8.0*	5.8*	1.2*	18*	1	-1	18*	8.2*
O=C(NCC1(N2CCCCC2)CCCCC1)c1cccc(S(=O)(=O)Nc2ccc(F)cc2)c1	5.0*	-2	-1	-1	-4	0	5.2*	1
O=C(COC(=O)[C@H](Cc1ccccc1)N1C(=O)c2ccccc2C1=O)Nc1ccc2c(c1)OCO2	0	1	-1	2	0	-1	x	x
Cc1ccc(NC(=S)NNC(=O)Nc2ccccc2)cc1	5.7*	3	1.4*	12*	6	2	5.6*	3
O=C(NCCN1CCC(n2c(=O)[nH]c3ccccc32)CC1)c1cccc(F)c1	0	-2	0	-1	-4	x	x	x
CC1=CC(c2ccccc2)n2nc(N3C(=O)c4ccccc4C3=O)nc2N1 (centres undefined)	0	0	-1	3	-1	4	x	x
CCCCc1ccc(NC(=O)c2cnccn2)cc1	8.9*	4	0	12*	3	-1	11*	7.5*
COc1ccc(N(CC(=O)Nc2cc([N+](=O)[O-])ccc2C)S(C)(=O)=O)cc1OC	-1	0	1.3*	0	-4	0	x	x
Cc1ccc(C)c(N2CCN(C(=O)CCc3nc(-c4cccc(Cl)c4)no3)CC2)c1	5.1*	4	1	10	0	2	5.8*	3.6*
C[C@H]1[C@@H](Cc2cc(Cl)cc(Cl)c2)N(c2ccccc2)c2ccccc2CN1Cc1ccccc1	5.0*	0	-1	4	-5	x	-2	-1
S=c1nc[nH]c2c1[nH]c1ccc(Cl)cc12	-1	0	0	-5	-3	5.1*	x	x
CCn1c2c(c3cc(C(=O)O)ccc31)CCCC2=O	-1	-1	-1	1	-2	1	x	x
O=C(Nc1cccnc1N1CCOCC1)c1cc2ccccc2oc1=O	1	1	0	3	0	1	x	x
Cc1ccc(-c2nc3ccc(C)cn3c2Cc2ccccc2C(F)(F)F)cc1	5.7*	3	0	12*	3	x	5.0*	4.1*
O=C(Nc1cccc(C(=O)O)c1)Nc1ccc2c(c1)OCO2	6.8*	4	-1	4	3	-5	6.3*	5.5*
O=C(NC(=S)Nc1ccc(O)cc1)C1CCCC1	0	3	-1	4	1	1	x	x
OC1COC(OCC2OC(OCc3ccccc3)C(O)C(O)C2O)C(O)C1O (centres undefined)	0	0	-1	-1	1	0	x	x
O=C1c2ccccc2C(=O)C1c1ccccn1	2	5	-1	10	8	2	x	x
COc1ccc(/C(N)=N/OC(=O)C2CCCCC2)cc1OC	6.0*	1	-1	6	1	2	4	3.6*
CCN(CC)S(=O)(=O)c1ccc(C)c(NC(=O)/C=C/c2cccs2)c1	-1	0	-1	-4	-5	-2	x	x
Cc1cc(NC(=O)COc2ccc3ccccc3c2Br)no1	6.0*	3	-1	9	6	1	5.6*	6.0*
O=C(N/N=C/c1cccc2ccccc12)c1cccc(F)c1	5.1*	3	0	8	4	0	2	2
CC(C)=N/N=C(\N)SCc1ccccc1	0	-1	-1	5	1	1	x	x
SMILES	DAX1 inh-1	hcDAF-12 act	ssDAF12 agonist	hgDAF-12 ag	SMARCA2 act	DAX1 inh-2	DAX1 inh confirm	SF1 AF2mut Luc
COc1ccc(-n2c(Cc3cccn3C)nnc2SCC(=O)Nc2ccccc2F)cc1	1	-1	0	-1	0	2	x	x
Cc1sc2nc(SCC(=O)Nc3cccc(C(=O)O)c3)[nH]c(=O)c2c1C	-1	-1	0	1	-1	0	x	x
Cc1ccc(Nc2n[nH]c(=S)s2)cc1F	5.4*	1	0	6	-1	2	4.3*	2.9*
CN(C)CCCNC(=O)c1cc(C(=O)C2CCCCC2)c[nH]1	0	-2	-1	-2	-5	1	x	x
CC1=CN2C(=N)/C(=C/c3ccc(Sc4ccc(C)cc4)o3)C(=O)N=C2S1	0	1	-1	-3	-2	0	x	x
CCC1COCCS(=O)(=O)N1Cc1cccc(Cl)c1 (centres undefined)	0	-1	-2	-2	2	1	x	x
Nc1c(C(=O)Nc2ccc3c(c2)OCCO3)nnn1Cc1cccc(Cl)c1	5.2*	2	-1	3	7	0	11*	4.3*
CC(C)C[C@H]1CN(CCCC[C@H]2CNC(=O)C(=O)N2Cc2ccccc2)C(=O)C(=O)N1CC1CCCCC1	0	-1	-1	-3	1	x	x	x
O=c1[nH]c(COc2ccc(Br)cc2Cl)nc2ccccc12	7.4*	3	0	6	2	2	7.7*	4.8*
CC1=NN(c2ccccc2)C(=O)C1N=Nc1ccc(N)cc1 (centres undefined)	-3	1	-1	0	-2	-4	x	x
O=C1CC(c2ccccc2)CC2=C1C1(CCCC1)N=C(Nc1nc3ccccc3o1)N2 (centres undefined)	4.5*	3	-1	4	-1	x	1	-1
Cc1ccc(NC(=O)C/C(N)=N/OC(=O)Nc2cccc(C)c2)cc1	5.0*	2	-1	3	0	0	2	1
COc1ccc(NC(=S)N/C(=N/S(=O)(=O)c2ccc(C)cc2)c2ccccc2)cc1	2	1	0	5	4	0	x	x
COc1cccc(N=CNc2cccc(OC)c2)c1	4.7*	2	0	9	3	1	5.4*	3.4*
Cc1c(C(=O)N2CCCCC2)oc2ccc(Br)cc12	5.5*	1	1	11*	4	0	5.8*	4.0*
Cc1ccc2oc(C(=O)N3CCCCCC3)c(C)c2c1	5.3*	4	0	10	1	2	5.2*	3.5*
